# Bioassay records: PubChem, The Scripps Research Institute Molecular Screening Center
# CHRM1 agonist = agonists of human M1 muscarinic receptor; CHO-K1 hM1, Fluo-8 calcium fluorescence, agonist mode; 0% DMSO, 100% acetylcholine EC100; activation, % at 3 µM; 360,000 compounds, 0.33% hits; AID 588814;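 active means activation above the run's mean compound activation plus 3 SD, cut at about 16% in these data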;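 further: peak over basal fluorescence ratio within a 140 s kinetic read after compound addition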
# Target sequence (P11229 whole entry, looked up): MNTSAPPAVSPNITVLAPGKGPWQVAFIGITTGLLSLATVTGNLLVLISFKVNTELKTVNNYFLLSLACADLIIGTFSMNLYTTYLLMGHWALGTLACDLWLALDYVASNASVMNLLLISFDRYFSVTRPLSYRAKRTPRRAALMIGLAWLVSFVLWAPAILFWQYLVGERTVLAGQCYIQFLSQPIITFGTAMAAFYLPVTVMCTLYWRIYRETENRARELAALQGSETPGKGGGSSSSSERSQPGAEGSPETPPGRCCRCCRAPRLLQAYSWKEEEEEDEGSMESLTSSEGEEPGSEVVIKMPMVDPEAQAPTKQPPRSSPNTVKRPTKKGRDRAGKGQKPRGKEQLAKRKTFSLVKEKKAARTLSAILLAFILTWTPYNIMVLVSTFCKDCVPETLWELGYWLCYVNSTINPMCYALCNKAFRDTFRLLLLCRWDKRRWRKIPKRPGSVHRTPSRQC
# CHO-K1 Ca antag = M1 antagonist counterscreen hit in parental CHO-K1 cells; ATP-induced calcium, Fluo-8 fluorescence; inhibition, % at 3 µM; 360,000 compounds, 0.6% hits; AID 602250;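 active means inhibition above a per-plate cutoff, the plate's mean sample inhibition plus 3 SD, cut at about 24% in these data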
# M1 PAM parental = M1 PAM counterscreen hit in parental CHO-K1 cells | ATP EC20, Fluo-8 calcium fluorescence; 0% at ATP EC20, 100% at ATP max | activation, % at 3 µM | 360,000 compounds, 0.02% hits | AID 602247;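 active means activation above the run cutoff, the mean activation of all test compounds plus 3 SD, cut at about 40% in these data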;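 further: peak over basal fluorescence ratio in a 140 s read after ATP addition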
# M1 PAM = human CHRM1 positive allosteric modulation; activation, % at 3 µM; 360,000 compounds, 0.088% hits; CHO-K1 hM1, Fluo-8 calcium fluorescence, ACh EC20; 0% = ACh EC20, 100% = maximal ACh; AID 588819; P11229; in the data active means activation above about 19%, passing the limit was not always enough
# M1 antag = blocks human M1 muscarinic receptor | P11229 | CHO-K1 hM1, Fluo-8 calcium fluorescence, ACh EC80 antagonist | inhibition, % at 3 µM | 360,000 compounds, 1.3% hits;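 active means percent inhibition above its own plate's cutoff, namely the mean of that plate's compound wells plus 3 SD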;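 further: peak over basal fluorescence ratio during 140 s after agonist addition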
# CHO-K1 Ca ag = counter-screen for M1 agonists: effect in parental CHO-K1 cells | activation, % at 3 µM | Fluo-8 calcium fluorescence; scaled to maximal ATP response, vehicle zero | 360,000 compounds, 0.48% hits; in the data active means activation above about 15%;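 further: untransfected CHO-K1 host cells lacking M1 receptor as counterscreen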
# A number is an active result; - = inactive; . = no result given; ! = not confirmed by another sample. Shown are actives, neighbours in structure and some others; about 2.3% of the full set was active somewhere.
SMILES,CHRM1 agonist,CHO-K1 Ca antag,M1 PAM parental,M1 PAM,M1 antag,CHO-K1 Ca ag
Cn1cc(C(O)CN2CCCCC2)c2ccccc21 (stereo not drawn),-,-,-,-,-,-
CC(=NCC1CCCO1)c1c(O)n(Cc2ccccc2)c(=O)[nH]c1=O (stereo not drawn),-,-,-,-,-,-
NC(=O)c1ccsc1NC(=O)COC(=O)Cc1ccccc1,-,24.6,-,-,-,-
O=C(Oc1ccc([N+](=O)[O-])cc1)N1CCC(N2CCCCC2)CC1,-,-,-,-,85.4,-
O=C(Nc1ccccc1)NC1CC2CCC(C1)N2 (stereo not drawn),-,-,-,-,30.5,-
CC1(C)CN=C(Nc2ccc(F)c(F)c2)S1,19.9,-,-,-,-,23.5
CN(C)P(=NC(=S)c1cccn1C)(N(C)C)N(C)C,-,-,-,-,32.9,-
CN1C(=O)C(O)N=C(c2ccccc2)c2ccccc21 (stereo not drawn),-,-,-,-,37.5,-
CC(=O)Nc1ccc(OC(=O)N2CCCCC2)cc1,-,-,-,-,-,-
CN1CC(C(=O)c2ccc(Cl)cc2)C(c2ccc(Cl)cc2Cl)C1 (stereo not drawn),-,-,-,-,-,-
Cn1c(O)c(Cc2ccc(OCc3ccccc3)cc2)c(=O)n(C)c1=O,-,-,-,-,-,-
Nc1ccc(C2(c3ccc(N)cc3)CCCCC2)cc1,-,-,-,-,-,-
CN1CCc2c(C#N)c(Cl)nc(Cl)c2C1,-,32.0,-,-,-,-
C#CCOC(=O)C1=CCCN(C)C1,106.0,-,-,-,-,-
CN(C)c1ccc(/C=C/C=C/c2sc3ccccc3[n+]2C)cc1,-,-,-,-,-,-
Oc1ccc(-[n+]2c(-c3ccccc3)cc(-c3ccccc3)cc2-c2ccccc2)cc1,-,-,-,-,-,-
CN1CCc2c(c(N3CCCCC3)nc3n[nH]c(N)c23)C1,-,-,-,-,-,-
Nc1ccc2ccc3cccc[n+]3c2c1,-,-,-,-,-,32.3
O=C1NC(=O)N(c2cccc(Cl)c2)C(=O)/C1=C\c1ccc(Sc2nc3ccccc3[nH]2)o1,23.5,-,-,-,-,26.5
CN(C)c1ccc(/C=C/c2cc[n+](C)c3ccccc23)cc1,-,-,-,-,29.8!,-
C#CC1(O)CCC2C3CCC4=CC(=O)CCC4=C3C=CC21C (stereo not drawn),-,-,-,-,-,16.0
O=C(NCC1=C(c2ccc3ccccc3c2)C[C@@H]2CC[C@H]1N2Cc1ccco1)c1ccc([N+](=O)[O-])cc1,-,-,-,-,43.2,-
C[N+]1(C)[C@@H]2CC[C@H]1CC(OC(=O)C(CO)c1ccccc1)C2 (stereo partly drawn),-,-,-,-,99.3,-
O=C(CCC(=O)N1C[C@H]2C[C@@H](C1)c1cccc(=O)n1C2)NCc1ccc(F)cc1,-,-,-,-,-,-
CC(C)Sc1nnc(OC(=O)N(C)C)n1-c1ccccc1,-,-,-,-,-,-
SMILES,CHRM1 agonist,CHO-K1 Ca antag,M1 PAM parental,M1 PAM,M1 antag,CHO-K1 Ca ag
CN(Cc1cccc(-c2ccncc2)c1)C(=O)Oc1ccc([N+](=O)[O-])cc1,.,-,-,.,.,-
Clc1ccc(OCC#CCN2CCCC2)cc1,-,-,-,-,32.3,-
CCN(CC)c1ccc(/C=C2\C(=O)NC(=S)N(c3ccc(OC)cc3OC)C2=O)o1,-,-,-,-,-,23.2
CC1(C)CSC(Nc2ccc(F)c(Cl)c2)=N1,-,-,-,-,-,-
O=C(O)Cn1cc(C(=O)c2ccccc2F)c2ccccc21,-,-,-,-,-,-
Cc1cc(-c2ccccc2)cc(-c2ccccc2)[n+]1CCc1ccccc1,-,-,-,-,59.8,-
Cc1nn(Cc2ccccc2Cl)c(C)c1C(=O)OCC(=O)N1CC(C)OC(C)C1 (stereo not drawn),-,-,-,-,-,-
Cc1cc(C=C(C#N)C#N)ccc1N1CCCC1,-,-,-,-,-,16.5
O=c1[nH]c(=S)n(Cc2ccc(F)cc2)c(O)c1/C=N/N1CCCCC1,27.2,-,-,-,-,-
S=C1CN=C(c2ccccc2)c2cc(Cl)ccc2N1,46.0,-,-,-,-,-
Oc1ccc(Cl)c(Cl)c1Cl,-,-,-,-,24.3,-
